For some of these results: Entries with a potency or affinity are not part of this list.
Tests used:
Design in all cases: scale not given: direction of the effect not stated beside the values
[1] = biological target: Protein translocase subunit SecA (Escherichia coli (strain K12)) (UniProt P10408); test: Assay to Identify E. coli SecA ATPase Inhibitors; format: functional; conditions: 30 µM
[2] = biological target: T1, Ubiquitin-activating enzyme e1, putative (Leishmania donovani (strain BPK282A1)) (UniProt E9BSI1); test: Leishmania donovani Ubiquitin Activating Enzyme (LdE1); format: functional; conditions: 30 µM
T1 sequence (whole entry): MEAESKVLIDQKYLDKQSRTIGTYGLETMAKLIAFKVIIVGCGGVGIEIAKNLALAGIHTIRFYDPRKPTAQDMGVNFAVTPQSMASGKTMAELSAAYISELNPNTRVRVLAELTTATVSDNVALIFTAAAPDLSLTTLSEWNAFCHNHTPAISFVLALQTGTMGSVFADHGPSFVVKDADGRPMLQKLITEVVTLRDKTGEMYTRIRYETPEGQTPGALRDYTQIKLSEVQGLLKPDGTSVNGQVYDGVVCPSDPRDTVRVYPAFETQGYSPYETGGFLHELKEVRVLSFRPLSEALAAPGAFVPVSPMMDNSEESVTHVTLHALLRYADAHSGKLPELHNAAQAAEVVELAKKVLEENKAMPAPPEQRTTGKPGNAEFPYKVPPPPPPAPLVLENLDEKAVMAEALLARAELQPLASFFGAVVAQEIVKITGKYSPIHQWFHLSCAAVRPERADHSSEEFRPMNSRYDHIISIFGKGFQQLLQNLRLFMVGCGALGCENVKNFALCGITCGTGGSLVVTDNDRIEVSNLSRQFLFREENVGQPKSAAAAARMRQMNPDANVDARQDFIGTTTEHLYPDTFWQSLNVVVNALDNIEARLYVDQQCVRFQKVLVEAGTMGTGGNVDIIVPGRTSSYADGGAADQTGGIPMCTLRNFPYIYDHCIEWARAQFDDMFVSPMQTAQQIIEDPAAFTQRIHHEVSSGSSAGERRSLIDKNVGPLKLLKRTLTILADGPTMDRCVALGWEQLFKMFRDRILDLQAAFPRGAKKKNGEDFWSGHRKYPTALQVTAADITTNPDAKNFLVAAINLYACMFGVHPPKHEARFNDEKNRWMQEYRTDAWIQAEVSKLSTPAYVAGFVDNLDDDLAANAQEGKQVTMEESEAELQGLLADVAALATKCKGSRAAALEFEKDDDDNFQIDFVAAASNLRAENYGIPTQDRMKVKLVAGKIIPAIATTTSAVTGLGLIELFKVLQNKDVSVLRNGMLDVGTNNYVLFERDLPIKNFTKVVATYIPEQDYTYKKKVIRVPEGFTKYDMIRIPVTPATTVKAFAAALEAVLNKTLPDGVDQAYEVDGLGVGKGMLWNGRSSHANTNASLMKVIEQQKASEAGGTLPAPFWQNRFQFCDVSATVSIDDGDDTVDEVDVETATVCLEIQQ

[3] = biological target: AMP-activated protein kinase, AMPK (Homo sapiens) (UniProt P54646+O43741+P54619+Q9UGJ0+Q9Y478+Q13131+Q9UGI9); test: AMP-dependent Kinase enzyme assay. An in vitro enzyme assay that detects ADP turnover that is directly proportional to AMPK activity. This uses naive AMPK that is activated during the assay with MK-8722; format: functional; conditions: 30 µM
[4] = biological target: Sialic acid-binding Ig-like lectin 9 (Homo sapiens) (UniProt Q9Y336); test: Hs-Siglec9 ALPHAscreen SOP 20170721; conditions: 10 µM
Trypanosoma cruzi = test: Trypanosoma cruzi phosphomannomutase and mannose-1-phosphate guanylyltransferase assay; format: functional; conditions: 10 µM
[5] = biological target: T2, Arginase-2, mitochondrial (Homo sapiens) (UniProt P78540); test: in vitro enzyme assay to detect the production of urea directly proportional to the activity of Arginase II; format: functional; conditions: 33.3 µM; further: in the data most compounds retested in dose-response had high values
T2 sequence (whole entry): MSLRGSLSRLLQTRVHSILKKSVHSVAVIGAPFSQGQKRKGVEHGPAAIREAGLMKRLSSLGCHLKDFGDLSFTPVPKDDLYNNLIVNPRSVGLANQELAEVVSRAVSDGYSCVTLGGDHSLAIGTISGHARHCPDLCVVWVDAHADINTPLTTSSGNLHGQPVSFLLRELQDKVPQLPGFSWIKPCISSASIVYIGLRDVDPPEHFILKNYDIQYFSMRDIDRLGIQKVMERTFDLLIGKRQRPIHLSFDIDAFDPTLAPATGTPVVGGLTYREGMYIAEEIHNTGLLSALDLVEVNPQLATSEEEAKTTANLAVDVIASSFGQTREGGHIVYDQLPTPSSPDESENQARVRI

[6] = biological target: T3, Proteasome subunit beta (Trypanosoma cruzi) (UniProt O96673); test: Trypanosoma cruzi proteasome chymotrypsin-like activity (TcProtChymo) assay.; further: in the data most compounds retested in dose-response had high values; format: functional; conditions: 9.37 µM
T3 sequence (whole entry): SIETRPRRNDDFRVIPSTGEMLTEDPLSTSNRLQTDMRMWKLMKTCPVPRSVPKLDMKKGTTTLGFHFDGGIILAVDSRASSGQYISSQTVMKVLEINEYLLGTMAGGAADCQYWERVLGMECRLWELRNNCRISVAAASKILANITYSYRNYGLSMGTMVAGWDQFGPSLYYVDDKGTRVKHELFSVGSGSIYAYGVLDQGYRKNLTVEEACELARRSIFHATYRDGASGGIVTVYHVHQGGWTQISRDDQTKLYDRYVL

Homo sapiens = species on record: Homo sapiens; test: To identify inhibition of the IFN signalling (Jak-Stat) pathway via expression of an eGFP reporter gene under the control of an IFN-stimulated response element (ISRE) containing MxA promoter.; format: functional; conditions: 30 µM
[7] = biological target: T4, Tyrosyl-tRNA synthetase, putative (Trypanosoma cruzi (strain CL Brener)) (UniProt Q4DSP6); test: Trypanosoma cruzi tyrosyl tRNA synthetase (TcYRS) _High Tyrosine SOP; format: functional; conditions: 30 µM; further: in the data most compounds retested in dose-response had high values
T4 sequence (whole entry): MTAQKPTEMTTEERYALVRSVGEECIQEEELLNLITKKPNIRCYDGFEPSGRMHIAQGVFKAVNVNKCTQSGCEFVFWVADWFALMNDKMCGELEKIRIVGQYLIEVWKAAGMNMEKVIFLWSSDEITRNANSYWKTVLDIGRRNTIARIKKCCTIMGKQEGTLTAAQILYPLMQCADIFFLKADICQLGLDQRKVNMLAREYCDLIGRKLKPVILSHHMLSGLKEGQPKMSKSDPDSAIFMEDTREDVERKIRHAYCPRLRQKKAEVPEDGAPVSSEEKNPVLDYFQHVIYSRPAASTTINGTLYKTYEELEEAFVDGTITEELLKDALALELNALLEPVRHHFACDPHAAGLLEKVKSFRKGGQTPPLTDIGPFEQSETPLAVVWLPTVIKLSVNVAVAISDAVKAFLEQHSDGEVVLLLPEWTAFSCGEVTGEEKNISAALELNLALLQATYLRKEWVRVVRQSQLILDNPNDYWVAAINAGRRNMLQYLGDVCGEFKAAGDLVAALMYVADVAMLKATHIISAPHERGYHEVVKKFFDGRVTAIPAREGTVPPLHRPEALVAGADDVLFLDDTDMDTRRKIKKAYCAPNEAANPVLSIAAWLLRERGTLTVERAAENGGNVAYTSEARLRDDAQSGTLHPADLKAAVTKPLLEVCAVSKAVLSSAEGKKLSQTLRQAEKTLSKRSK

[8] = biological target: T4, Tyrosyl-tRNA synthetase, putative (Trypanosoma cruzi (strain CL Brener)); test: Trypanosoma cruzi tyrosyl tRNA synthetase (TcYRS) SOP; format: functional; conditions: 30 µM
[9] = biological target: Chromo domain-containing protein 1 (Saccharomyces cerevisiae (strain ATCC 204508 / S288c) (Baker's yeast)) (UniProt P32657); test: ScCHD-1 Enzyme Inhibition Assay; format: functional; conditions: 30 µM; further: in the data most compounds retested in dose-response had high values
Chromo domain-containing protein 1 (Saccharomyces cerevisiae (strain ATCC 204508 / S288c) (Baker's yeast)), sequence (P32657 whole entry, the tested form may be a part): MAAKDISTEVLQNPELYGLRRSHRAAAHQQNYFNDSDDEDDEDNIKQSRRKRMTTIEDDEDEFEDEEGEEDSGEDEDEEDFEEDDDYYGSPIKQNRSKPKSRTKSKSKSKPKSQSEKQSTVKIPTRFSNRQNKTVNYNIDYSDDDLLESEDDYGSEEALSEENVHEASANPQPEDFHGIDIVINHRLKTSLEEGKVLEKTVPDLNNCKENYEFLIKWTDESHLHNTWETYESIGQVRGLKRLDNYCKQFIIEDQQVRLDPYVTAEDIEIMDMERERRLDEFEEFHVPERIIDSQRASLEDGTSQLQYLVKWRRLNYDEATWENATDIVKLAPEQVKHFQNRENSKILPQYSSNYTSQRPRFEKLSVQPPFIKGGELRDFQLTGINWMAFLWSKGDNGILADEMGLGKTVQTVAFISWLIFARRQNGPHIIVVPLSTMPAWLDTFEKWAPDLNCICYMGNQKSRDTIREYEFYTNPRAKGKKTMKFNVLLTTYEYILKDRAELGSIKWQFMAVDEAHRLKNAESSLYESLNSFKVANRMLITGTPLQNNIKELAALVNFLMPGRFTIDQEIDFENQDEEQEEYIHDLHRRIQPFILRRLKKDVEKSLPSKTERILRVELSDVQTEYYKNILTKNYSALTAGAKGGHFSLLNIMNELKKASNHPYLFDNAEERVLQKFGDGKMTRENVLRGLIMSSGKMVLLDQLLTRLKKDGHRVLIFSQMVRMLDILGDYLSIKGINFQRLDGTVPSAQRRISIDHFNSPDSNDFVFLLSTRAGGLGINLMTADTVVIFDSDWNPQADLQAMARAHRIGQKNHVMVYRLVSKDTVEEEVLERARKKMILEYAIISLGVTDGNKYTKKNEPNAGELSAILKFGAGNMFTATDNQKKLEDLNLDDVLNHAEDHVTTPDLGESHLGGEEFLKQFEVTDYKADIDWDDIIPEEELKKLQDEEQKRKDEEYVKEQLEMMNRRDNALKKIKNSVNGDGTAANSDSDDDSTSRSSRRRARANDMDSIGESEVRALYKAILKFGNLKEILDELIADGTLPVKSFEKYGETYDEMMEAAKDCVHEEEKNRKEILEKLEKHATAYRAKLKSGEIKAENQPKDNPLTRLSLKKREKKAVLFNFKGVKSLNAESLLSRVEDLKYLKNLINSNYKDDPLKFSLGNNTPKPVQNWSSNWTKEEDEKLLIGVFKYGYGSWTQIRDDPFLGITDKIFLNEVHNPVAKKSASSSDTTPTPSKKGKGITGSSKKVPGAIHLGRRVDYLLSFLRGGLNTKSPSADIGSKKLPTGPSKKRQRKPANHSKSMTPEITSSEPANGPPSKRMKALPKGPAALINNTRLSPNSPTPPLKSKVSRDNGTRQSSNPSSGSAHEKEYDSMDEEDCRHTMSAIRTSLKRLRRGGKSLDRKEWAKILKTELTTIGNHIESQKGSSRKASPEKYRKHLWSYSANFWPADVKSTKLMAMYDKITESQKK

Sialic acid-binding Ig-like lectin 9 (Homo sapiens), sequence (Q9Y336 whole entry): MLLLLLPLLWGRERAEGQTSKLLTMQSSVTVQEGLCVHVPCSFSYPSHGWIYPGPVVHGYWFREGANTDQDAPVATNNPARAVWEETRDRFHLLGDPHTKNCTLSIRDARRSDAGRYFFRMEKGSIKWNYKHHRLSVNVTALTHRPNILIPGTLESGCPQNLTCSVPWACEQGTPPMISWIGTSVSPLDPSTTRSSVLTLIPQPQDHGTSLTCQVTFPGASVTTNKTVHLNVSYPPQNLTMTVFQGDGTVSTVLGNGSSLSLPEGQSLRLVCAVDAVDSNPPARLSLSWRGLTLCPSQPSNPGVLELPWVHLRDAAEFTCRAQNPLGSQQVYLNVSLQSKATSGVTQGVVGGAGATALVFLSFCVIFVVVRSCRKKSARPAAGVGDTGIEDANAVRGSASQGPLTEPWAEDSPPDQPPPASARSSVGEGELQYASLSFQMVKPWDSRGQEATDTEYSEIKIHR
Protein translocase subunit SecA (Escherichia coli (strain K12)), sequence (P10408 whole entry): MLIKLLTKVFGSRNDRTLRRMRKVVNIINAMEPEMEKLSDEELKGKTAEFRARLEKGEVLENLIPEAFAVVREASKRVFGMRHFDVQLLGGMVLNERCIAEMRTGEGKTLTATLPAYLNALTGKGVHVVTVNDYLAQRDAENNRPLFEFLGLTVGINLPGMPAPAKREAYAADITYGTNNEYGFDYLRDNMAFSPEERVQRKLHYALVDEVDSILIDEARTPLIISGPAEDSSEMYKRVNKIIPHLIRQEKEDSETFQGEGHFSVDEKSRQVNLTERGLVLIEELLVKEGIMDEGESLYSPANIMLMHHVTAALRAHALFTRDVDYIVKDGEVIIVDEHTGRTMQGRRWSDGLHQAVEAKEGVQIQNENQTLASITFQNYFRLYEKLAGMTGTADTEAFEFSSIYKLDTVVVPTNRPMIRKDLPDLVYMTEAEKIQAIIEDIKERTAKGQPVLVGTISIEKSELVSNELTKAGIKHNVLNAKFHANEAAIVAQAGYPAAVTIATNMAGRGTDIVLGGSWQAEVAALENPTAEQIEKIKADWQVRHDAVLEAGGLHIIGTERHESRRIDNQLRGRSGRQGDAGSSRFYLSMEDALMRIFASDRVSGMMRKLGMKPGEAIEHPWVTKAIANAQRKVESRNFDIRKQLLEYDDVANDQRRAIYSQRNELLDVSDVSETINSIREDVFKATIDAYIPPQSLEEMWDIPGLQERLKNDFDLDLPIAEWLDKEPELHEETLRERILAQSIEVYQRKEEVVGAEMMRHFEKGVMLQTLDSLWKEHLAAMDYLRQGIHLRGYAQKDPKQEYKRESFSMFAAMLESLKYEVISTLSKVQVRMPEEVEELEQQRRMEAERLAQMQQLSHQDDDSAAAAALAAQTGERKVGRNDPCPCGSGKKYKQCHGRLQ

Structure (SMILES): O=C(NCc1cc[nH]n1)N1CCCCC(N2CCCC2)C1 (stereo unspecified)
- Percent Effect [1]: -3.54%
- Percent Effect [2]: -10.5%
- Percent Effect [3]: -9.14%
- Percent Effect [4]: 11.7%
- Percent Effect (Trypanosoma cruzi): 6.44%
- Percent Effect [5]: 2.16%
- Percent Effect [6]: 1.27%
- Percent Effect (Homo sapiens): 7.32%
- Percent Effect [7]: 7.39%
- Percent Effect [8]: 23.5%
- Percent Effect [9]: 3.8%

Structure (SMILES): CNC(=O)C1Cn2ccnc2C2(CCN(Cc3cccnc3)CC2)O1 (stereo unspecified)
- Percent Effect [1]: -4.76%
- Percent Effect [2]: 10.8%
- Percent Effect [3]: 2.08%
- Percent Effect [4]: 2.7%
- Percent Effect (Trypanosoma cruzi): -0.684%
- Percent Effect [5]: -0.319%
- Percent Effect [6]: 23.4%
- Percent Effect (Homo sapiens): -1.62%
- Percent Effect [7]: 9.73%
- Percent Effect [8]: 25.6%
- Percent Effect [9]: -0.425%

Structure (SMILES): CN(C)C(=O)N1CCn2nc(CNC(=O)CCC(F)(F)F)cc2C1
- Percent Effect [1]: 0.369%
- Percent Effect [2]: 6.94%
- Percent Effect [3]: -0.273%
- Percent Effect [4]: 2.6%
- Percent Effect (Trypanosoma cruzi): 4.18%
- Percent Effect [5]: 13.7%
- Percent Effect [6]: 10.3%
- Percent Effect (Homo sapiens): 15%
- Percent Effect [7]: 6.32%
- Percent Effect [8]: 15.4%
- Percent Effect [9]: -4.37%

Structure (SMILES): CCS(=O)(=O)N(C)C1CCN(C(=O)c2cccc(Cl)c2)CC1
- Percent Effect [1]: -3.98%
- Percent Effect [2]: 16.2%
- Percent Effect [3]: -9.5%
- Percent Effect [4]: 1.05%
- Percent Effect (Trypanosoma cruzi): 4.3%
- Percent Effect [5]: 11.2%
- Percent Effect [6]: 9.38%
- Percent Effect (Homo sapiens): -0.31%
- Percent Effect [7]: 6.93%
- Percent Effect [8]: 11%
- Percent Effect [9]: -6.5%

Structure (SMILES): CC(=O)c1cccc(OCCCC(=O)NCC2CCCN2C)c1 (stereo unspecified)
- Percent Effect [1]: -3.97%
- Percent Effect [2]: 13.2%
- Percent Effect [3]: -2.69%
- Percent Effect [4]: 14.8%
- Percent Effect (Trypanosoma cruzi): 3.57%
- Percent Effect [5]: 0%
- Percent Effect [6]: 11.7%
- Percent Effect (Homo sapiens): 6.04%
- Percent Effect [7]: 10.3%
- Percent Effect [8]: 21.9%
- Percent Effect [9]: -9.7%

Structure (SMILES): O=C1CCC2(CCCN(C(=O)c3cscn3)C2)CN1CCc1c[nH]cn1 (stereo unspecified)
- Percent Effect [1]: -3.15%
- Percent Effect [2]: 7.79%
- Percent Effect [3]: -3.24%
- Percent Effect [4]: 13.5%
- Percent Effect (Trypanosoma cruzi): 6.98%
- Percent Effect [5]: -9.65%
- Percent Effect [6]: 15.1%
- Percent Effect (Homo sapiens): -31.6%
- Percent Effect [7]: 5.38%
- Percent Effect [8]: 13.6%
- Percent Effect [9]: -5.62%

Structure (SMILES): O=C(NCCCN1CCCCC1)c1ccc(-n2ccc3ccccc32)s1
- Percent Effect [1]: -0.638%
- Percent Effect [2]: -23.4%
- Percent Effect [3]: -0.0111%
- Percent Effect [4]: -2.17%
- Percent Effect (Trypanosoma cruzi): 11.1%
- Percent Effect [5]: -9.68%
- Percent Effect [6]: 9.4%
- Percent Effect (Homo sapiens): 22.6%
- Percent Effect [7]: -3.17%
- Percent Effect [8]: 1.28%
- Percent Effect [9]: 1.91%

Structure (SMILES): Cc1ccoc1C(=O)N1CCOCC2(CCN(c3ncccn3)C2)C1 (stereo unspecified)
- Percent Effect [1]: -3.09%
- Percent Effect [2]: 5.41%
- Percent Effect [3]: -4.43%
- Percent Effect [4]: 21.7%
- Percent Effect (Trypanosoma cruzi): 5.57%
- Percent Effect [5]: 13.2%
- Percent Effect [6]: 9.01%
- Percent Effect (Homo sapiens): 10.4%
- Percent Effect [7]: 7.53%
- Percent Effect [8]: 21%
- Percent Effect [9]: -6.03%

Structure (SMILES): O=C(NCCc1ccn(-c2ccccc2)n1)N1CCC1
- Percent Effect [1]: -2.79%
- Percent Effect [2]: 15.6%
- Percent Effect [3]: -0.615%
- Percent Effect [4]: -16.6%
- Percent Effect (Trypanosoma cruzi): 1.67%
- Percent Effect [5]: -2.32%
- Percent Effect [6]: 25.5%
- Percent Effect (Homo sapiens): 4.57%
- Percent Effect [7]: 5.71%
- Percent Effect [8]: 25.9%
- Percent Effect [9]: -20.8%

Structure (SMILES): Cc1cc(CN(C)C(=O)NC2CCN(Cc3ccccc3)C2)no1 (stereo unspecified)
- Percent Effect [1]: -1.84%
- Percent Effect [2]: 18.4%
- Percent Effect [3]: -5.49%
- Percent Effect [4]: -5.79%
- Percent Effect (Trypanosoma cruzi): 4.51%
- Percent Effect [5]: -2.3%
- Percent Effect [6]: 15.4%
- Percent Effect (Homo sapiens): -0.406%
- Percent Effect [7]: 8.33%
- Percent Effect [8]: 21.9%
- Percent Effect [9]: -12%

Structure (SMILES): CCSc1ccc(C(=O)Nc2c(C)nn(C(C)C)c2C)cn1
- Percent Effect [1]: -9.54%
- Percent Effect [2]: -2.74%
- Percent Effect [3]: 1.71%
- Percent Effect [4]: -2.98%
- Percent Effect (Trypanosoma cruzi): -0.198%
- Percent Effect [5]: -1.2%
- Percent Effect [6]: 4.71%
- Percent Effect (Homo sapiens): 20.2%
- Percent Effect [7]: 0%
- Percent Effect [8]: 1.24%
- Percent Effect [9]: -2.1%

— ChEMBL document CHEMBL3988442, “University of Dundee, Small-Polar-MMV Screening Library” (2021)
